High-throughput results (PubChem)
PG9 Ab binder – small molecules binding HIV-1 gp120 antibody PG9; TR-FRET gp120-PG9 antibody binding; inhibition, % at 6.7 µM; actives 0.43% (n = 360,000); in the data active means inhibition above about 8.5%
NR1D1 modulator – modulators of human Rev-erb alpha DNA binding | P20393 | Rev-erbα–FITC-DNA binding, fluorescence polarization, 90 min | activity, % at 10 µM | actives 0.79% (n = 370,000) | AID 1259318;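 active means activity above about 14%, limit read from the data; passing the limit was not always enough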
Target sequence (P20393 whole entry, looked up): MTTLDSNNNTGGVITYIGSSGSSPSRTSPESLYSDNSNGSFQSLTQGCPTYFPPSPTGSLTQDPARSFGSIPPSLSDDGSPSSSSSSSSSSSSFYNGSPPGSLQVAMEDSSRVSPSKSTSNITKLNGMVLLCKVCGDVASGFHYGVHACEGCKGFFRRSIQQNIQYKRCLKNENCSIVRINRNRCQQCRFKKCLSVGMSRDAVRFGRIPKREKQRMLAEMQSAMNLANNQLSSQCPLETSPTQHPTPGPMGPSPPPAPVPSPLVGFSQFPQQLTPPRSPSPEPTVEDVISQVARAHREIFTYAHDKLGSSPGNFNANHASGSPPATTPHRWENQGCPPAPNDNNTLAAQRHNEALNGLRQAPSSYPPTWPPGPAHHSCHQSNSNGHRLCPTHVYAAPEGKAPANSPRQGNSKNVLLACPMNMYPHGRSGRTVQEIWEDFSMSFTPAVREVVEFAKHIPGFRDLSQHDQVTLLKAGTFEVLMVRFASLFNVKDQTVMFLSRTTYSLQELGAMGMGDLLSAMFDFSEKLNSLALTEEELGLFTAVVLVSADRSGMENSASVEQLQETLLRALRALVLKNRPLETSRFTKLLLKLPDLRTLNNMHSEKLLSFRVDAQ
V-ATPase pHluor – alters yeast V-ATPase proton transport. S. cerevisiae, pHLuorin cytosolic pH fluorescence. response, % at 10 µM. actives 0.37% (n = 350,000). AID 504577; in the data active means response mostly above about 7.3%, no sharp cut-off; inactive means mostly below about 5.4%; further: actives read high
NPR1 activator – GC-A (human) enzyme activation | activation, % at 10 µM | actives 0.14% (n = 370,000) | HEK293 GC-A cells, cGMP TR-FRET, EC30 ANP; 0% at EC30 ANP, 100% saturating ANP | AID 1671463; in the data active means activation above about 40%
NPR2 activator – GC-B (human) receptor activation | P20594 | HEK293-GC-B cells, CNP EC30, cGMP TR-FRET; 0% at EC30 CNP, 100% saturating CNP | activation, % at 10 µM | actives 0.11% (n = 370,000) | AID 1920062;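 active means activation at 10 µM reaching about 35% in either raw or pattern-adjusted values, limit read from the data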
V-ATPase pH SP – regulators of yeast V-ATPase proton transport | shares compounds with V-ATPase pHluor | S. cerevisiae pHLuorin cytosolic pH | response, % at 10 µM | actives 2% (n = 980); in the data active means response above about 24%
Each line names hits and unclear results; the compound was inactive in the other large screens (follow-up assays come after a bar, where shown). Rows were chosen to be rich in hits. Some 1.6% of all compounds tested hit in one or more screens of this group.

COc1ccccc1-c1cc(C(=O)NCCc2ccccc2)no1	V-ATPase pHluor 13 | V-ATPase pH SP inactive
O=S1(=O)N(Cc2ccccc2F)CCCN1Cc1c(F)cccc1Cl	V-ATPase pHluor 9.6 | V-ATPase pH SP inactive
COc1cccc(S(=O)(=O)N(C)C[C@@H]2OCc3cnnn3CCCC(=O)N([C@H](C)CO)C[C@@H]2C)c1	V-ATPase pHluor 7.5 | V-ATPase pH SP inactive
CC(=O)c1nn(-c2cccc(C)c2)cc1C(=O)c1cccc(Br)c1	V-ATPase pHluor 5.5 | V-ATPase pH SP inactive
COC(=O)Cn1nc(-c2ccccc2)c2cccc(C(F)(F)F)c21	none (no result: PG9 Ab binder, V-ATPase pHluor)
CC1CCc2c(sc(NC(=O)CSc3nc4c(c(C(F)(F)F)n3)CCc3ccccc3-4)c2C(N)=O)C1 (stereo unspecified)	none
O=[N+]([O-])c1cc(-c2csc(NCCc3nc4cc(Cl)c(N5CCCCC5)cc4n3CCCO)n2)ccc1Cl	V-ATPase pHluor 10 | V-ATPase pH SP inactive
CN1/C(=C\C(=S)NC(=O)c2ccc([N+](=O)[O-])cc2)C(C)(C)c2ccccc21	V-ATPase pHluor 13 | V-ATPase pH SP inactive
Clc1ccc(CSC2=NCCCN2)cc1Cl	none | V-ATPase pH SP inactive
N#Cc1c(-c2ccccc2)c(-c2ccccc2)n(Cc2ccco2)c1NC(=O)c1cccs1	V-ATPase pHluor 9.7 | V-ATPase pH SP inactive
Cc1nc(C)c(-c2ccc(SCc3ccccc3C)nn2)s1	V-ATPase pHluor 10 | V-ATPase pH SP inactive
CC/C=C(\C(=O)N[C@@H]1C(=O)N2C(C(=O)OCOC(=O)C(C)(C)C)=C(COC(N)=O)CS[C@H]12)c1csc(N)n1	none (no result: PG9 Ab binder, V-ATPase pHluor, NPR1 activator, NPR2 activator)
CC(C)CN1C(=O)C[C@@]2(C(=O)N(C)c3ccc(NS(=O)(=O)C4CC4)cc32)C1c1ccccc1 (stereo partly specified)	none (no result: PG9 Ab binder, V-ATPase pHluor)
FC(F)(F)c1ccccc1NC(=S)OCCN1CCCC12CCC(c1ccccc1)CC2 (stereo unspecified)	none (no result: PG9 Ab binder, V-ATPase pHluor)
Fc1ccc(N2CCN(c3ncnc4c3nnn4Cc3ccccc3Cl)CC2)cc1	none
CCOC(=O)CSc1nc2ccccc2c(=O)[nH]1	V-ATPase pHluor 10 | V-ATPase pH SP inactive
NC(=O)CSc1nnc(-c2ccc3c(c2)OCO3)o1	V-ATPase pHluor 5.5 | V-ATPase pH SP inactive
C=CCn1c(SCC(=O)Nc2cc(C)ccc2OC)nnc1-c1ccco1	V-ATPase pHluor 11 | V-ATPase pH SP inactive
N#C/C(=N\Nc1ccc([N+](=O)[O-])cc1)C(=N)N1CCOCC1	none
CCCCN(C)C(=O)C1CCN(S(=O)(=O)c2ccc3[nH]c(=O)oc3c2)CC1	none (no result: PG9 Ab binder, V-ATPase pHluor)
Cc1cc2c(c(=O)n1Cc1cccnc1)C(c1ccc(F)cc1)C(C#N)=C(N)O2 (stereo unspecified)	V-ATPase pHluor 12 | V-ATPase pH SP inactive
C=CCN1C(=O)[C@@H](CC(=O)N2CCOCC2)[C@]2(C(=O)OCC)CCCCC/C=C/12	none (no result: PG9 Ab binder, V-ATPase pHluor)
Cc1nc(C)c(-c2ccc(SCC(=O)Nc3ccccc3)nn2)s1	none
CCCCCn1nnnc1C1(C)CCCCC(=O)N1Cc1ccco1 (stereo unspecified)	none (no result: PG9 Ab binder, V-ATPase pHluor)
c1ccc2cc(Cn3ccc4ccc(-c5ccc6cc[nH]c6c5)cc43)ccc2c1	none (no result: PG9 Ab binder, V-ATPase pHluor)
COc1cc(C2NC(=O)NC(C)=C2C(=O)OCc2ccc(C)cc2)cc(OC)c1O (stereo unspecified)	V-ATPase pHluor 9.5 | V-ATPase pH SP inactive
O=C(CCCn1c(=S)[nH]c2cc3c(cc2c1=O)OCO3)N1CCN(c2ccc(Cl)cc2)CC1	none
C[C@@H]1O[C@@H](OC[C@H]2OC(Oc3c(-c4ccc(OCCO)c(OCCO)c4)oc4cc(OCCO)cc(O)c4c3=O)[C@H](O)[C@@H](O)[C@@H]2O)[C@H](O)[C@H](O)[C@H]1O (stereo partly specified)	none (no result: PG9 Ab binder, V-ATPase pHluor, NPR1 activator, NPR2 activator)
COc1ccc(CNC(=S)OC2CCC23CCC(c2ccccc2)CC3)cc1 (stereo unspecified)	none (no result: PG9 Ab binder, V-ATPase pHluor)
COc1ccccc1C(=O)OC1CCCN(C)C1 (stereo unspecified)	none
COc1cc(/C=C/C(=O)NC2CCCCC2)cc(OC)c1OC	V-ATPase pHluor 8.8 | V-ATPase pH SP inactive
COC(=O)[C@H](C(C)C)N1CCc2nnn(CC3CCCCC3)c2-c2ccccc2S1(=O)=O	none (no result: PG9 Ab binder, V-ATPase pHluor)
CSc1nc2ncc3c(n2n1)CC1c2ccccc2CCN1C3=O (stereo unspecified)	none
CC(=O)Nc1sc2c(c1-c1nc3ccccc3s1)CCCN(C(C)C)C2	none (no result: PG9 Ab binder, V-ATPase pHluor)
O=C(CSc1nnc(-c2ccccc2)o1)N1CCCC1	none | V-ATPase pH SP inactive
CCS(=O)(=O)NCC(c1cccnc1)N1CCN(c2ccc(OC)cc2)CC1 (stereo unspecified)	none
CCC[C@H]1[C@@H](N(C)Cc2ccccc2)CC[C@@]23CCCN2C(=O)CCC[C@@H]13	none (no result: PG9 Ab binder, V-ATPase pHluor)
COc1cc(C(=O)NCCOc2cccc3cccnc23)cc(OC)c1OC	V-ATPase pHluor 15 | V-ATPase pH SP inactive
Cc1sc(-c2ccccn2)nc1OC(=O)c1ccc(F)cc1F	V-ATPase pHluor 11 | V-ATPase pH SP inactive
Cc1ccc(-n2c(SCC(=O)N/N=C/C=C\c3ccco3)nnc2-c2ccccc2)cc1	none (no result: PG9 Ab binder, V-ATPase pHluor)
COC(=O)[C@]12C[C@H](CC(=O)N3CCCCC3)C(=O)N(Cc3ccc4c(c3)OCO4)C1=C[C@H](C(C)C)O[C@@H]2C1CC1	none (no result: PG9 Ab binder, V-ATPase pHluor)
CN(C)CCCN1C(=O)c2cccc3c(Br)ccc(c23)C1=O	none
CCOC(=O)NC(Nc1ccc(S(N)(=O)=O)cc1)(C(=O)OCC)C(F)(F)F (stereo unspecified)	V-ATPase pHluor 13 | V-ATPase pH SP inactive
COc1ccc(/C=C2\SC(=O)N(CC(=O)Nc3cccnc3)C2=O)cc1OC	none
Cc1cccc(Cn2cc(COC(=O)NCC(C)C)nn2)c1	none (no result: PG9 Ab binder, V-ATPase pHluor)
COc1ccc(C)cc1NC(=O)C1COc2ccccc2O1 (stereo unspecified)	none
O=C(CSc1nnc(-c2ccccc2)o1)NC(=O)Cc1ccccc1	none | V-ATPase pH SP inactive
Cc1cccn2c(=O)c(/C=C(\C#N)C(=O)NC3CCS(=O)(=O)C3)c(Oc3ccc(F)cc3)nc12 (stereo unspecified)	none
c1ccc(Cn2ccc3ccc(-c4ccc5ccn(Cc6cccc(-c7cccs7)c6)c5c4)cc32)cc1	none (no result: PG9 Ab binder, V-ATPase pHluor)
Cc1cc(C)n2nc(SCC(=O)N(CC(C)C)c3c(N)n(CC(C)C)c(=O)[nH]c3=O)nc2n1	none
CC(Oc1cc(F)ccc1[N+](=O)[O-])C(=O)Nc1ccc(S(=O)(=O)N2CCCC2)cc1 (stereo unspecified)	V-ATPase pHluor 15 | V-ATPase pH SP inactive
CC(C)N(Cc1cn(Cc2ccccc2)nn1)S(=O)(=O)c1ccc(F)cc1Br	none (no result: PG9 Ab binder, V-ATPase pHluor)
COc1ccccc1-c1noc(-c2cccnc2)n1	none
CCC(=O)C1CCCN(C(=O)c2cccc(OC3CCN(S(C)(=O)=O)CC3)c2)C1 (stereo unspecified)	V-ATPase pHluor 12 (no result: PG9 Ab binder, NR1D1 modulator, NPR1 activator, NPR2 activator) | V-ATPase pH SP inactive
C=CCn1c(O)c(N=NC(=O)OCC)c2ccccc21	none | V-ATPase pH SP inactive
Cc1ccc(C(=O)Nc2nccc(-c3cccs3)n2)cc1	V-ATPase pHluor 8.5 | V-ATPase pH SP inactive
O=C(COC(=O)c1ccc(Sc2ncn[nH]2)c([N+](=O)[O-])c1)Nc1ccc(Cl)c(Cl)c1	none (no result: PG9 Ab binder, V-ATPase pHluor)
CN1CCN(S(=O)(=O)c2cccc(C#N)c2)C(c2ccccc2)C1 (stereo unspecified)	V-ATPase pHluor 12 | V-ATPase pH SP inactive
CC(C)c1ccc(N(CC(=O)NC2CCCC2)C(=O)CCC(=O)Nc2ccccn2)cc1	V-ATPase pHluor 15 | V-ATPase pH SP inactive
CCCn1c(N)c(C(=O)CSc2nc(C)cs2)c(=O)[nH]c1=O	none
COC(=O)[C@]12C[C@H](CC(=O)NCc3ccc(OC)c(OC)c3)C(=O)N(Cc3ccc(Cl)cc3Cl)C1=C[C@H](C(C)(C)C)O[C@@H]2C	none (no result: PG9 Ab binder, V-ATPase pHluor)
Cn1cc(-c2ccccc2C(N)=O)c(=O)c2cc(Cl)ccc21	none
